Compound activity as filed in PubChem.
BJeLR viability = MLPCN primary cell-based screen for lethality selective to Ras in HRASV12 cells; BJeLR (HRASV12) viability, CellTiter-Glo ATP luminescence, 48 h; hit rate 0.17% among 300,000; AID 1554, 2009; inhibition, % (test concentration not listed); in the data active = inhibition above about 50%
Y pestis TopoI = Yersinia pestis topoisomerase I inhibitors, primary screen, biochemical, cleavage product accumulation, plate reader, single point. activity, % at 10 µM. hit rate 0.064% among 360,000. Y. pestis Topo-I cleavage product accumulation; in the data active = activity above about 50%, passing the limit was not always enough
PrP 5UTR inh = inhibition of PrP 5' UTR reporter expression; hit rate 0.35% among 340,000; inhibition, % (no concentration beside the values); cell-based PrP 5' UTR mRNA reporter, plate reader; in the data active = inhibition above about 52%
PrPC surface inh = inhibitors of human cell surface prion protein PrPC, primary screen, cell-based, TR-FRET. Major prion protein (Homo sapiens), P04156. TR-FRET read-out. inhibition, % at 13.8 µM. hit rate 0.43% among 370,000; in the data active = inhibition above about 24%
SSB-PriA inh = inhibitors of Klebsiella pneumoniae PriA binding to SSB C-terminal tail, primary screen, biochemical, AlphaScreen. PriA–SSB C-terminal tail interaction (Klebsiella pneumoniae). inhibition, % at 33 µM. AlphaScreen SSBct-PriA binding, biotinylated peptide. hit rate 0.6% among 430,000; in the data active = inhibition mostly above about 37%, no sharp cut-off; inactive = mostly below about 20%
PfHsp40 rescue = rescue of yeast from PfHsp40 toxicity, primary screen, S. cerevisiae, ATP luminescence; S. cerevisiae expressing PfHsp40, growth rescue; growth rescue, % at 12.5 µM; hit rate 0.68% among 340,000; AID 504582, 2011; in the data active = growth rescue above about 28%, passing the limit was not always enough;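 note: yeast W303a lacking pdr1 and pdr3 grown in galactose medium; growth measured after three days at 30 °C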
PrPC TRFRET cf = confirmation of inhibitors of cell surface human prion protein, confirmation, cell-based, TR-FRET | inhibition, % at 13.8 µM | shares compounds with PrPC surface inh | hit rate 65% among 1,500 | cell surface PrPC level; in the data active = inhibition above about 25%
LD9 cytotox = cytotoxicity in LD9 cells, cytotoxicity control for cell surface PrPc inhibitor project, cell-based, luminescence, high throughput; AID 743201, 2013; inhibition, % at 13.8 µM; shares compounds with PrPC surface inh; luminescence viability; hit rate 29% among 1,500; in the data active = inhibition above about 9.5%
Large screens that a line does not name were inactive (follow-up assays come after a bar, where shown). Only some compounds are listed: those with a hit (about 1.7% of all), similar ones and a draw of the others.

CCCCN=C1NN=C(c2ccc3c(c2)OCCO3)CS1	none
Cn1cc(C(=O)NCC(Cc2cccc(F)c2)N2CCCC2=O)nn1 (stereo not given)	none (no result: BJeLR viability, Y pestis TopoI, PrP 5UTR inh, PrPC surface inh, PfHsp40 rescue)
COC[C@H]1CCCN(C(=O)NCCc2ccccc2)C1	none (no result: BJeLR viability, Y pestis TopoI, PrP 5UTR inh, PrPC surface inh, PfHsp40 rescue)
COc1ccc(C(=O)NCCCn2nc(-c3ccco3)ccc2=O)cc1	none (no result: BJeLR viability, Y pestis TopoI, PrP 5UTR inh, PrPC surface inh, PfHsp40 rescue)
O=S(=O)(Nc1cccc2cccnc12)c1ccccc1	BJeLR viability 74, PrPC surface inh 54 | PrPC TRFRET cf 39 | LD9 cytotox 81
CCCCn1c(NS(=O)(=O)c2ccc(Cl)cc2)c(S(=O)(=O)c2ccccc2)c2nc3ccccc3nc21	none (no result: BJeLR viability, Y pestis TopoI, PrP 5UTR inh, PrPC surface inh, PfHsp40 rescue)
CC(=O)c1ccc(Nc2nc(C(N)C3CCCCC3)cs2)cc1 (stereo not given)	PrPC surface inh 29 (no result: BJeLR viability, PrP 5UTR inh, SSB-PriA inh, PfHsp40 rescue) | PrPC TRFRET cf 39 | LD9 cytotox inactive
N/C(=N\OC(=O)COc1ccc2ccccc2c1Br)c1cccnc1	PrPC surface inh 47.4 (no result: Y pestis TopoI, PrP 5UTR inh, SSB-PriA inh, PfHsp40 rescue) | PrPC TRFRET cf 78.2 | LD9 cytotox inactive
COc1ccc(Nc2nnc(-c3ccc(O)cc3)c3ccccc23)cc1C(N)=O	PrPC surface inh 94 | PrPC TRFRET cf 99 | LD9 cytotox inactive
CNc1ccccc1C(=O)OC(C)C(=O)Nc1ccc(Cl)cn1 (stereo not given)	PrPC surface inh 24.9 | PrPC TRFRET cf 37.8 | LD9 cytotox inactive
COc1ccc(NC(=O)N2CCN(c3ccc(Nc4cccnc4)nn3)CC2)cc1OC	none (no result: BJeLR viability, Y pestis TopoI, PrP 5UTR inh, PrPC surface inh, PfHsp40 rescue)
Cc1nnc(SCC(=O)Nc2cc(C(C)(C)C)nn2-c2ccccc2)s1	none
Cc1cc(NC(=O)CSc2ncnc3ccccc23)no1	PrPC surface inh 36.5 | PrPC TRFRET cf 93.6 | LD9 cytotox inactive
CC(Sc1ncnc2ccccc12)C(=O)Nc1ccc2c(c1)OCO2 (stereo not given)	PrPC surface inh 29, PfHsp40 rescue 42 | PrPC TRFRET cf 37 | LD9 cytotox inactive
Cn1cc(S(=O)(=O)N2CCCN(C(=O)C3(c4ccccc4)CCOCC3)CC2)cn1	none (no result: BJeLR viability, Y pestis TopoI, PrP 5UTR inh, PrPC surface inh, PfHsp40 rescue)
CCCCCCC(=O)NNC(=O)c1c(O)c2ccccc2n(CC)c1=O	none
O=C(Nc1ccc(S(=O)(=O)C(F)F)cc1)c1cccc(S(=O)(=O)N2CCCCCC2)c1	none (no result: BJeLR viability, Y pestis TopoI, PrP 5UTR inh, PrPC surface inh, PfHsp40 rescue)
c1ccc(COc2ccc(-c3cc4nc(NCCOc5ccccc5)ccn4n3)cc2)cc1	none (no result: BJeLR viability, PrP 5UTR inh, SSB-PriA inh, PfHsp40 rescue)
CCCCCCCCn1c(NS(=O)(=O)c2ccc(F)cc2)c(S(=O)(=O)c2ccc(C)cc2)c2nc3ccccc3nc21	none (no result: BJeLR viability, Y pestis TopoI, PrP 5UTR inh, PrPC surface inh, PfHsp40 rescue)
COc1ccc(C(C)=O)cc1CSc1nnc(-c2ccc(Cl)cc2)n1-c1ccccc1	PrPC surface inh 56 | PrPC TRFRET cf inactive | LD9 cytotox inactive
CN(C(=O)CSc1cc(C(=O)c2nccn2C)c2ccccc2n1)c1ccccc1	PrPC surface inh 89 | PrPC TRFRET cf 74 | LD9 cytotox inactive
O=C(O)c1cccnc1SCc1ccc([N+](=O)[O-])cc1	none
CCOc1ccccc1NC(=O)Nc1ccc2c(c1)OCO2	none
CCCCC(=O)NC(c1ccc(N(C)C)cc1)c1ccc2cccnc2c1O (stereo not given)	BJeLR viability 57.1, PrPC surface inh 27.4, PfHsp40 rescue 508.7 | PrPC TRFRET cf 24.7 | LD9 cytotox 16.2
Cc1cc2c(=O)n(C)c(SCc3cc(=O)[nH][nH]3)nc2s1	none (no result: BJeLR viability, Y pestis TopoI, PrP 5UTR inh, PrPC surface inh, PfHsp40 rescue)
O=C(C1=C(O)C(=O)N(CCN2CCOCC2)C1c1cccc(F)c1)c1cc2ccccc2o1 (stereo not given)	PrPC surface inh 42 | PrPC TRFRET cf 70 | LD9 cytotox inactive
CCCCC(=O)NC(c1ccccc1OC)c1ccc2cccnc2c1O (stereo not given)	PrPC surface inh 40.5 | PrPC TRFRET cf 30.7 | LD9 cytotox 27.4
C=C1c2cccc(O)c2C(=O)C2C(=O)[C@]3(O)C(=O)C(C(N)=O)C(=O)[C@@H](N(C)C)[C@@H]3[C@@H](O)[C@H]12 (stereo not given in full)	PrPC surface inh 39.6, PfHsp40 rescue 59.7 (no result: BJeLR viability) | PrPC TRFRET cf inactive | LD9 cytotox inactive
O=C(O)c1ccc(Br)cn1	none
CN1C(=O)NC2(CCN(S(=O)(=O)c3ccc4c(c3)OCCO4)CC2)C1=O	none (no result: BJeLR viability, Y pestis TopoI, PrP 5UTR inh, PrPC surface inh, PfHsp40 rescue)
O=c1c(C=NCCCn2ccnc2)c(CSc2ccc(Cl)cc2)[nH]n1-c1nc2ccccc2s1	none (no result: BJeLR viability, Y pestis TopoI, PrP 5UTR inh, PrPC surface inh, PfHsp40 rescue)
Cc1nn(Cc2ccc(Cl)c(Cl)c2)c(C)c1NC(=O)c1cc(-c2ccco2)on1	PrPC surface inh 38 | PrPC TRFRET cf 31 | LD9 cytotox inactive
OC(COc1ccc2ccccc2c1Br)Cn1cnc(-c2ccccc2)c1 (stereo not given)	PrPC surface inh 65 | PrPC TRFRET cf 84 | LD9 cytotox inactive
Clc1cccc(CNc2ccn3nc(-c4ccc(OCc5ccccc5)cc4)cc3n2)c1	PrPC surface inh 37 (no result: BJeLR viability, PrP 5UTR inh, SSB-PriA inh, PfHsp40 rescue) | PrPC TRFRET cf 32 | LD9 cytotox inactive
NC(c1csc(Nc2ccc(C(=O)c3ccccc3)cc2)n1)C1CCCCC1 (stereo not given)	PrPC surface inh 38 (no result: BJeLR viability, PrP 5UTR inh, SSB-PriA inh, PfHsp40 rescue) | PrPC TRFRET cf 41 | LD9 cytotox inactive
CSc1cccc(-c2nnc(NC(=O)c3cc(Cl)ccc3[N+](=O)[O-])o2)c1	none (no result: BJeLR viability, Y pestis TopoI, PrP 5UTR inh, PrPC surface inh, PfHsp40 rescue)
c1ccc2sc(Nc3nc4cc5c(cc4s3)OCO5)nc2c1	PrPC surface inh 80 | PrPC TRFRET cf 63 | LD9 cytotox inactive
COc1nc(-c2ccccc2)c2cc(Br)ccc2n1	PrPC surface inh 35.8 | PrPC TRFRET cf 71.0 | LD9 cytotox inactive
COc1cc(NC2CCCCC2O)c2nc(-c3ccc(Cl)cc3)ccc2c1 (stereo not given)	PrPC surface inh 39 | PrPC TRFRET cf inactive | LD9 cytotox inactive
NC(=O)COC(=O)c1ccc2noc(-c3ccccc3)c2c1	PrPC surface inh 37 | PrPC TRFRET cf 30 | LD9 cytotox inactive
CC1=NN(c2ccccc2)C(=O)C1N=Nc1ccccc1 (stereo not given)	none
N#CC1=C2SCN(Cc3ccccc3)CN2C(=O)CC1c1cccs1 (stereo not given)	PrPC surface inh 27 | PrPC TRFRET cf 56 | LD9 cytotox inactive
Cc1nn(C2CCS(=O)(=O)C2)c2nc(-c3ccccc3)cc(C(=O)O)c12 (stereo not given)	none (no result: BJeLR viability, Y pestis TopoI, PrP 5UTR inh, PrPC surface inh, PfHsp40 rescue)
O=C1N(c2ccccc2)CC2C(c3ccccc3)C(c3ccccc3)N3CCCC123 (stereo not given)	none (no result: BJeLR viability, Y pestis TopoI, PrP 5UTR inh, SSB-PriA inh, PfHsp40 rescue)
O=C1C(=C(c2ccccc2)N2CCOCC2)Cc2ccccc21	PrPC surface inh 33 (no result: BJeLR viability, PrP 5UTR inh, SSB-PriA inh, PfHsp40 rescue) | PrPC TRFRET cf inactive | LD9 cytotox 98
